Assay results published in PubChem BioAssay (NCATS).
Inconclusive results are not listed. Activity calls are given as the source filed them. Unless noted, calls come from the whole dose curve; as a rule, active = well fitted curve in the direction sought with a large enough effect; inconclusive = small, poorly fitted or top-dose-only effect, or another doubt; inactive = no such curve, though single readings can be large; an effect the other way counts as inactive or inconclusive.

Tests used:
[1] = Cell Viability - BJ (AID 421; calls by dose curve;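 note: potency is the fitted concentration of half-maximal effect; cells exposed to compound for 40 hours at 37 °C before readout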); conditions: BJ fibroblast viability, qHTS
How it was run: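 Quantitative HTS: ATP depletion in BJ cells after 40 hr compound exposure in complete culture medium, detected with CellTiter-Glo; AC50 from standard Hill fits.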

[2] = Cell Viability - Hek293 (AID 427;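 active = compounds whose dose-response curve shows a full or clear partial loss of cell viability, called from curve shape rather than a numeric limit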;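 note: potency is the fitted concentration of half-maximal effect; cells exposed to compound for 40 hours at 37 °C before reading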); conditions: qHTS
How it was run: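 AC50 values derive from Hill-modelled concentration-response of ATP-based luminescence, normalized between DMSO-only and 100 uM tamoxifen controls. Cells were exposed in complete culture medium for 40 hr at 37 °C before detection.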

[3] = Cell Viability - HepG2 (AID 433; calls by dose curve;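 note: potency is the fitted concentration of half-maximal effect; potency for ATP loss meaning cytotoxicity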); conditions: qHTS
How it was run: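 Cytotoxicity is scored as loss of intracellular ATP in HepG2 cells exposed to compounds for 40 h. Concentration-response curves, normalized to DMSO and 100 uM tamoxifen, give AC50 values.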

[4] = Cell Viability - MRC5 (AID 434; calls by dose curve;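 note: potency is the fitted concentration of half-maximal effect; cells exposed to compound for 40 hours at 37 °C; potency reflects cytotoxicity seen as loss of intracellular ATP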); conditions: MRC5 lung fibroblast viability, qHTS
How it was run: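 qHTS cytotoxicity in human lung fibroblast MRC5 cells; 40 hr treatment, 37 °C; cellular ATP by luciferase luminescence; DMSO = 0%, 100 uM tamoxifen = 100% inhibition; Hill-fit AC50.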

[5] = molecular target: Mitogen-activated protein kinase 10 (Mus musculus) (UniProt Q61831); assay: JNK3 AlphaScreen Assay (AID 530; active = well fitted curve in either direction with a large enough effect, not every such curve was filed as active;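 note: kinase came from lysate of stimulated human HepG2 cells; signal reports phosphorylation of biotinylated GST-cJun 1-79 at Ser73 with 10 µM ATP; series mostly up to about 57 µM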)
How it was run: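 Room-temperature AlphaScreen kinase assay; pre-activated HepG2 lysate as JNK3 source, biotin-GST-cJun(1-79) substrate, 10 uM ATP, compound 15 min preincubation.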

[6] = Cell Viability - HUV-EC-C (AID 542); note: nearly all actives have a fitted effect of over 35% in size
How it was run: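 Decrease in cellular ATP, quantified by luciferase luminescence, reflects toxicity in normal human vascular endothelial HUV-EC-C cells given compound for 40 hr in complete culture medium. Values are AC50s from concentration-response curves.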

[7] = Cell Viability - SH-SY5Y (AID 544); note: nearly all actives have a fitted effect of over 55% in size
How it was run: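 Cytotoxicity is scored as a concentration-dependent fall in intracellular ATP in human SH-SY5Y cells treated 40 hr in complete culture medium. Potency is expressed as AC50 from a Hill equation fit.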

[8] = Cell Viability - Mesenchymal (AID 546);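 note: cells exposed to compound for 40 hours before reading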
How it was run: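 AC50 values reflect the drop in intracellular ATP in a human kidney mesenchymal line derived from normal glomeruli. Treatment lasts 40 hr at 37 °C in complete medium, and the signal comes from CellTiter-Glo luminescence.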

[9] = Cellular Toxicity (caspase-3) HepG2 (AID 654);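 note: cells exposed to compound for 16 hours before reading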
How it was run: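 qHTS, HepG2, 1500 cells/well, complete medium; cpd 16 h 37 °C; Caspase-Glo 3/7, 20 min RT; lum. Norm: DMSO vs 100 uM tamoxifen; AC50 Hill fit.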

[10] = Cellular Toxicity (caspase-3) Jurkat (AID 655);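 note: cells exposed to compound for 16 h at 37 °C before reading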
How it was run: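 Caspase 3/7 activation is scored as increased luminescence in Jurkat cells cultured with compound for 16 hours in complete medium. AC50 values come from Hill fits of qHTS concentration-response data normalized to DMSO and 100 uM tamoxifen controls.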

[11] = Cellular Toxicity (caspase-3) HUV-EC-C (AID 656)
How it was run: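 Read-out: luminescence proportional to caspase 3/7 activity, measured 20 min after adding Caspase-Glo 3/7 reagent. Cells (HUV-EC-C) had received compound for 16 hr at 37°C. Increases relative to DMSO and 100 uM tamoxifen gave concentration-response AC50 values.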

[12] = Cellular Toxicity (caspase-3) SHSY5Y (AID 657);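 note: cells exposed to compound for 16 hours at 37 °C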
How it was run: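 Cells plated and incubated 5 h at 37 °C, dosed over a concentration range, incubated 16 h, then given Caspase-Glo 3/7 reagent for 1 h at room temperature before luminescence reading. Staurosporine (10 uM) defined full stimulation.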

[13] = Cellular Toxicity (caspase-3) BJ (AID 658)
How it was run: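 Readout: Caspase-Glo 3/7 luminescence increase in BJ cells after 16 hr treatment at 37 °C. Staurosporine and tamoxifen served as positive controls; AC50 values came from Hill modelling of data normalized to DMSO and 10 uM staurosporine.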

[14] = Cellular Toxicity (caspase-3) MRC-5 (AID 659);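 note: cells exposed to compound for 16 h at 37 °C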
How it was run: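 Concentration-dependent caspase 3/7 activation is measured in human normal lung fibroblasts (MRC-5) following 16-hour treatment. AC50 values come from standard Hill-equation modeling of luminescence normalized to DMSO and 10 uM staurosporine.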

[15] = Cellular Toxicity (caspase-3) Mesangial (AID 660);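 note: cells exposed to compound for 16 h before the caspase read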
How it was run: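 Concentration-response qHTS: compound-induced rise in caspase 3/7 luminescence in human mesangial cells after 16 h, normalized to DMSO and 100 uM tamoxifen controls.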

[16] = Cellular Toxicity (caspase-3) SK-N-SH (AID 661)
How it was run: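 Caspase 3/7 activation is measured as a luminescence increase from aminoluciferin released by substrate cleavage in SK-N-SH cells after 16 hr compound treatment; values are AC50 from concentration-response curves.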

[17] = Cellular Toxicity (caspase-3) H-4-II-E (AID 663)
How it was run: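 Apoptosis induction is scored as increased luminescence from caspase 3/7 substrate cleavage in rat hepatoma H-4-II-E cells exposed to compound for 16 hr. Activity is scaled between DMSO and 100 uM tamoxifen.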

[18] = Cellular Toxicity (caspase-3) Hek293 (AID 664);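 note: cells exposed to compound for 16 h at 37 °C before readout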
How it was run: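 Activation of caspase-3/7 is measured as increased luminescence from cleaved peptide-aminoluciferin substrate in HEK293 cells treated 16 hours at 37 °C. AC50 values come from Hill-equation fits of concentration-response data.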

[19] = Cellular Toxicity (caspase-3) N2a (AID 665);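 note: compound exposure lasted 16 h at 37 °C before readout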
How it was run: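 Plated mouse neuroblastoma N2a cells received titrated compounds for 16 h in complete medium. Caspase activity was then detected with a peptide-aminoluciferin luminescent reagent.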

[20] = molecular target: Cytochrome P450 3A4 (Homo sapiens) (UniProt P08684); assay: qHTS Assay for Inhibitors and Substrates of Cytochrome P450 3A4 (AID 884); note: series mostly up to about 57 µM; nearly all actives have a fitted effect of over 50% in size
How it was run: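 20 nM human CYP3A4 with 25 uM Luciferin-PPXE (at KM) in 200 mM KPO4, preincubated 10 min with compound; NADPH regeneration started a 60 min RT reaction. Luciferin detected by luminescence, normalized to 57 uM ketoconazole as full inhibition.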

[21] = Confirmation and Secondary Assay for Modulators of Hemoglobin Beta Chain Splicing at IVS2 654 locus (AID 910);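 note: HeLa cells stably carrying EGFP split by mutant beta-globin IVS2-654 intron; per-well total GFP intensity by laser scanning cytometry after 2-day treatment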
How it was run: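 Readout: per-well total peak green fluorescence (488 nm ex, 500–520 nm em) from objects 5–250 µm, reflecting correct splicing of an EGFP-654 reporter. Compounds were applied for 2 days at 37 °C to overnight-plated HeLa EGFP-654 cells; controls were DMSO and 500 nM IVS2-654 PNA.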

[22] = Cell Viability - LYMP2-001 (AID 921); note: series mostly up to about 92 µM; nearly all actives have a fitted effect of over 70% in size
How it was run: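 qHTS, 1536-well; lymphoblastoid cells, 24 hr compound, 37 C; ATP by CellTiter-Glo, 30 min RT; luminescence; Hill-fit AC50.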

[23] = Confirmation and Secondary Assay for Modulators of Hemoglobin Beta Chain Splicing at IVS2 705 locus (AID 930);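 note: HeLa cells stably expressing the EGFP-705 splicing reporter; GFP fluorescence per well restored by corrected splicing of the IVS2-705 intron in EGFP; series mostly up to about 46 µM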
How it was run: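 HeLa IVS2-705 EGFP reporter cells, 500/well, compound 2 d at 37C; correct splicing yields fluorescent EGFP. Control: 500 nM antisense PNA. Read-out: total peak GFP intensity.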

[24] = MultiTox-Fluor Cytotoxicity Assay - LYMP1-001 - Dead Cells (AID 946)
How it was run: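 In this qHTS, 15 uM tetraoctylammonium bromide defined 100% and DMSO defined basal activity. Lymphoblastoid cells (LYMP1-001, 2500 per well) received compound for 16 hr at 37 C before a fluorogenic dead-cell substrate readout at 485/520 nm.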

[25] = Cell Viability - LYMP1-002 - Assay at 16 hr (AID 948)
How it was run: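 Acute cytotoxicity is scored as a concentration-dependent fall in intracellular ATP in a human lymphoblastoid line (LYMP1-002) after 16 hr compound exposure at 37 C, measured by luciferase luminescence.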

[26] = MultiTox-Fluor Cytotoxicity Assay - LYMP1-002 - Live Cells (AID 955)
How it was run: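 Cytotoxicity in the human lymphoblastoid line LYMP1-002 is measured as loss of live-cell protease activity after 16 h treatment in complete culture medium. AC50 is derived from Hill-equation fits of qHTS concentration-response data.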

[27] = MultiTox-Fluor Cytotoxicity Assay - LYMP1-003 - Dead Cells (AID 961);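 note: cells exposed to compound for 16 h at 37 °C; nearly all actives have a fitted effect of over 70% in size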
How it was run: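 Acute toxicity is scored as increased dead-cell protease activity in human lymphoblastoid LYMP1-003 cells after 16 h compound exposure in complete culture medium. Activity is normalized to DMSO basal and 15 uM tetraoctylammonium bromide as full response.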

[28] = MultiTox-Fluor Cytotoxicity Assay - LYMP1-003 - Live Cells (AID 962);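 note: cells exposed to compound for 16 hours at 37 °C; cytotoxic hits lower the live-cell protease signal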
How it was run: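 Cells plated at 2500 per well and incubated 5 hr; compounds added and incubated 16 hr at 37 C; MultiTox-Fluor reagent added for 60 min at room temperature; fluorescence of liberated AFC measured at 405/510 nm.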

[29] = Cell Viability - LYMP1-003 - Assay at 24 hr (AID 963)
How it was run: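 Acute toxicity in LYMP1-003 lymphoblastoid cells: 24 hr compound treatment at 37 C, ATP measured with CellTiter-Glo after 30 min at room temperature. AC50 derived by fitting the Hill equation to qHTS titrations.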

[30] = Cell Viability - LYMP1-003 - Assay at 40 hr (AID 964); note: series mostly up to about 92 µM; nearly all actives have a fitted effect of over 60% in size
How it was run: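 This qHTS cytotoxicity screen treats human lymphoblastoid cells (LYMP1-003) with compounds for 40 hr and quantifies cellular ATP via luciferase luminescence.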

[31] = Cell Viability - LYMP2-003 (AID 965);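 note: cells exposed to compounds for 24 h before reading; nearly all actives have a fitted effect of over 50% in size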
How it was run: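 Acute cytotoxicity is scored as a concentration-dependent drop in intracellular ATP, measured by luciferase luminescence in human lymphoblastoid cells treated for 24 hours at 37 C. AC50 values derive from Hill-equation modelling.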

[32] = Cell Viability - LYMP2-004 (AID 966); note: nearly all actives have a fitted effect of over 65% in size
How it was run: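 Acute toxicity is scored as a concentration-dependent drop in intracellular ATP, quantified by luciferase luminescence, in human lymphoblastoid cells exposed to compound for 24 hr. AC50 derives from Hill-equation modelling.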

[33] = Cell Viability - LYMP2-005 (AID 967); note: series mostly up to about 92 µM
How it was run: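 qHTS viability screen in LYMP2-005 cells: 24 h at 37 C with compound, ATP luminescence via CellTiter-Glo, AC50 from Hill curves.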

[34] = Cell Viability - LYMP2-009 (AID 968); note: series mostly up to about 92 µM; nearly all actives have a fitted effect of over 55% in size
[35] = Cell Viability - LYMP2-011 (AID 969); note: nearly all actives have a fitted effect of over 60% in size
How it was run: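 Acute toxicity is scored as a concentration-dependent drop in intracellular ATP of a human lymphoblastoid line after 24 hr treatment. Values are AC50s modeled with the Hill equation.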

[36] = Cell Viability - LYMP2-013 (AID 970); note: series mostly up to about 92 µM; nearly all actives have a fitted effect of over 55% in size
How it was run: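 Acute toxicity was measured in human lymphoblastoid cells (2500/well) exposed to compound titrations for 24 hr, with ATP luminescence (CellTiter-Glo) as read-out and AC50 fitted by Hill equation.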

[37] = Cell Viability - LYMP2-015 (AID 971); note: nearly all actives have a fitted effect of over 55% in size
How it was run: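 Acute toxicity was scored as a concentration-dependent drop in intracellular ATP in lymphoblastoid cells after 24 hr compound exposure in complete medium. Detection used CellTiter-Glo luciferase luminescence.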

[38] = Cell Viability - LYMP2-017 (AID 972)
How it was run: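 Steps: plate 2500 lymphoblastoid cells per well; incubate 5 hr at 37 C; add compound across a concentration series and incubate 24 hr at 37 C; add CellTiter-Glo and read luminescence after 30 min at room temperature; fit Hill curves for AC50.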

[39] = Cell Viability - LYMP2-019 (AID 973); note: nearly all actives have a fitted effect of over 55% in size
How it was run: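 Cells plated at 2500/well and allowed 5 hr at 37 C before compound addition. After 24 hr incubation, CellTiter-Glo reagent was added, plates sat 30 min at room temperature, and luminescence was recorded.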

[40] = Cell Viability - LYMP2-021 (AID 974)
How it was run: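 Concentration-response cytotoxicity in a human lymphoblastoid line: 24 hr treatment at 37 C in complete culture medium, tetraoctylammonium bromide as positive control, luminescent ATP quantitation as viability measure.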

[41] = Cell Viability - LYMP2-023 (AID 975)
How it was run: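 Concentration-dependent drop in intracellular ATP measures acute cytotoxicity in a human lymphoblastoid line treated for 24 hours in complete culture medium. AC50 values are taken from Hill-equation fits of qHTS data.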

[42] = Cell Viability - LYMP2-002 (AID 977);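 note: series mostly up to about 92 µM; compound exposure lasted 24 h at 37 °C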
How it was run: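 Cytotoxicity is scored as concentration-dependent loss of cellular ATP in a human lymphoblastoid line after 24 hr compound treatment at 37 C. AC50 is obtained by modelling concentration-response data with the Hill equation.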

Measured: Potency

Cytochrome P450 3A4 (Homo sapiens), sequence (P08684 whole entry, looked up): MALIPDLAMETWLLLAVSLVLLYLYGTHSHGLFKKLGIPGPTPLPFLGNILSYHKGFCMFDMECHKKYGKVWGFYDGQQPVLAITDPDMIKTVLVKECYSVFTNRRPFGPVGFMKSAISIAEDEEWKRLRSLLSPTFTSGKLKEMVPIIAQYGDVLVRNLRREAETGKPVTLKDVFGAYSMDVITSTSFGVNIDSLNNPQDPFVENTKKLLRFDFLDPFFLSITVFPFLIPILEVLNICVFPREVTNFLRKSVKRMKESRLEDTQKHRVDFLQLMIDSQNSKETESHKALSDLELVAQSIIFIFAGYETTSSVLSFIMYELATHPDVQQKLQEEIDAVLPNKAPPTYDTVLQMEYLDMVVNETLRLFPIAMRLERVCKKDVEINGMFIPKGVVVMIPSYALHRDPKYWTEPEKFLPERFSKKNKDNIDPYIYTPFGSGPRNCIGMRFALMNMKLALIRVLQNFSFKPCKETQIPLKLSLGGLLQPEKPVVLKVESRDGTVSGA

O=C(Nc1ccccc1)Nc1ccccc1
inactive: [1] > 92 µM | [2] > 92 µM | [3] > 92 µM | [4] > 92 µM | [5] | [6] | [7] | [8] | [9] | [10] | [11] | [12] | [13] | [14] | [15] | [16] | [17] | [18] | [19] | [20] | [21] | [22] | [23] | [24] | [25] | [26] | [27] | [28] | [29] | [30] | [31] | [32] | [33] | [34] | [35] | [36] | [37] | [38] | [39] | [40] | [41] | [42]
